Assay outcomes from PubChem BioAssay.
A selection: hits, their analogues and other compounds. The true share with any hit is near 4.6%.
sEH activator = activators of human soluble epoxide hydrolase; P34913; purified human sEH enzymatic activity, activator screen; activation, % at 2 µM; 91,000 compounds, 0.04% hits; AID 717; in the data active = activation above about 37%
Target sequence (P34913 whole entry, looked up): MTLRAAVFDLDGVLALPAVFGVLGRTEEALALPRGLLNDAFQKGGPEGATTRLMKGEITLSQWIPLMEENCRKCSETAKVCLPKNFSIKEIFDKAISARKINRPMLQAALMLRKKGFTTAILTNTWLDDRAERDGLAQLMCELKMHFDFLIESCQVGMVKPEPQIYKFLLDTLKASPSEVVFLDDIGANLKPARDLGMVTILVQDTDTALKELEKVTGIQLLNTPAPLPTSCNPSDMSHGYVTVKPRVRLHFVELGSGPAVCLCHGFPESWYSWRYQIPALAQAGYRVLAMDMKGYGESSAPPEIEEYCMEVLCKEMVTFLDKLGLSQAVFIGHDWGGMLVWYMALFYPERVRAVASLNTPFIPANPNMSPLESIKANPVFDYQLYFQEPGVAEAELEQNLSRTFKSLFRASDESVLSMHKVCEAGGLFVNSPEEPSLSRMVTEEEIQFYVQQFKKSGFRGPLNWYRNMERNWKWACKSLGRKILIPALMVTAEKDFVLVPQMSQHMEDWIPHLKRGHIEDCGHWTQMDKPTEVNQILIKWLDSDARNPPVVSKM
IL1B NFkB inh = blocks IL-1B driven NFkB nuclear translocation in HUVEC cells; HUVEC IL-1B NFkB p65 nuclear translocation imaging; inhibition, % at 2 µM; 94,000 compounds, 0.43% hits;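 active = inhibition above about 30% together with a positive call from visual inspection of the well image, limit read from the data; inconclusive = inhibition above a set limit but visual check negative; inactive = inhibition not above a set limit, visual check negative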;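 also: nuclear over cytoplasmic p65 intensity ratio measured by imaging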
HUVEC tox IL1B = HUVEC cytotoxicity counter-screen, IL-1B stimulated. AID 845. cell count reduction, % at 2 µM. HUVEC cell count loss, Hoechst imaging. 94,000 compounds, 0.41% hits;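 active = cell count reduction more than 3 SD above the screen-wide mean, cut at about 70% in these data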
Cav3 T inh = human Cav3.2 channel inhibition, primary screen; O95180; Cav3.2-expressing cells, Fluo-4 calcium fluorescence FDSS; active compounds read low; B-score at 10 µM; 100,000 compounds, 4% hits;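 active = single-dose well whose peak fluorescence ratio is a statistical outlier from its plate by either plate-standardised score or position-corrected B-score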
NFkB transloc pot = enhances IL-1B driven NFkB nuclear translocation | HUVEC IL-1B NFkB p65 nuclear translocation imaging | activation, % at 2 µM | 94,000 compounds, 0.3% hits;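 active = activation above 40%, about the mean plus 3 SD, also judged a hit on visual image review; inconclusive = activation above 40% but not a hit on visual review; inactive = activation not above 40% and no visual hit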;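 also: percent activation is computed from the nuclear over cytoplasmic p65 intensity ratio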
sEH inh = soluble epoxide hydrolase (human) inhibition; P34913; recombinant human sEH enzymatic activity assay; inhibition, % at 2 µM; 91,000 compounds, 0.34% hits; in the data active = inhibition above about 80%
Large screens that a line does not name were inactive.

O=C(Nc1ccccc1)c1ccc(NCc2ccco2)c(S(=O)(=O)N2CCOCC2)c1	none
COc1ccc(S(=O)(=O)N2CCN(c3ccc(C)cc3C)CC2)cc1OC	Cav3 T inh -6
Cc1ccc2cc(CN(Cc3ccco3)C(=O)c3cccs3)c(=O)[nH]c2c1	NFkB transloc pot inconclusive
Cc1ccc(-n2ncc(C(=O)NCc3ccc4c(c3)OCO4)c2NC(=O)c2ccco2)cc1C	Cav3 T inh -6.2
Cc1ccccc1Cn1nc(C)c(NC(=O)c2noc3c2CC(C(C)(C)C)CC3)c1C (centres undefined)	Cav3 T inh -4.7
CCCn1c(SCC(=O)NCc2ccco2)nc2c1c(=O)n(C)c(=O)n2C	HUVEC tox IL1B 81
Cc1ccc(CN2CCN(CC(=O)NC(C)CCc3ccccc3)C2=O)cc1 (centres undefined)	Cav3 T inh -5.7
CC1(C)Cc2c(sc3c2c(=N)n(Cc2ccco2)c(=O)n3CC(=O)Nc2cccc(Cl)c2)CO1	Cav3 T inh -5.2 (no result: sEH activator, IL1B NFkB inh, HUVEC tox IL1B, NFkB transloc pot, sEH inh)
O=C(Nc1ccc(S(=O)(=O)Nc2ccccc2)cc1)C1COc2ccccc2O1 (centres undefined)	Cav3 T inh -3.8
Cc1cccc(N2CCN(CC(=O)Nc3nccs3)CC2)c1C	Cav3 T inh -6.3
COc1cc(/C=C/C(=O)Nc2ccccc2C(F)(F)F)cc(OC)c1OC	none (no result: Cav3 T inh)
O=C(CN(C(=O)CSc1nc2ccccc2o1)c1ccccc1)NC1CCCCC1	Cav3 T inh -3
Cc1cccc2cc(CN(Cc3ccco3)C(=O)Nc3cccc(C#N)c3)c(Cl)nc12	Cav3 T inh -4.5
COc1cc(Cl)c(C)cc1NC(=O)CSc1nnc(-c2ccccn2)n1Cc1ccco1	Cav3 T inh -7.3
C=CCNC(=O)CN1C2CCCC1CC(NC(=O)c1ccccc1C)C2 (centres undefined)	none (no result: sEH activator, IL1B NFkB inh, HUVEC tox IL1B, NFkB transloc pot, sEH inh)
CN(C)c1cccc(C(=O)OCc2cc(=O)oc3cc(O)ccc23)c1	none
O=C(C1CCN(S(=O)(=O)c2ccc3c(c2)OCCO3)CC1)N1CCc2ccccc21	none (no result: sEH activator, IL1B NFkB inh, HUVEC tox IL1B, NFkB transloc pot, sEH inh)
CC1(C)NC(=O)N(CCCCOc2ccc3c(c2)CCC3)C1=O	none (no result: sEH activator, IL1B NFkB inh, HUVEC tox IL1B, NFkB transloc pot, sEH inh)
CN(C1CCCCC1)S(=O)(=O)c1ccc(-n2cnnn2)cc1	NFkB transloc pot 50
CCOC(=O)C1=C(CNCc2ccccc2Cl)NC(=O)NC1c1ccc2c(c1)OCO2 (centres undefined)	none
COc1ccc(-c2nnc(SC(C)C(=O)Nc3nccs3)n2Cc2ccccc2)cc1OC (centres undefined)	none
O=C(Nc1ccc2c(c1)OCCO2)NC12CC3CC(CC(C3)C1)C2	sEH inh 97
O=C(COc1ccc(/C=N/NS(=O)(=O)c2ccccc2)cc1)Nc1ccc(F)cc1	HUVEC tox IL1B 84, Cav3 T inh -6
COc1ccc(/C=N/NC(=O)c2cccc([N+](=O)[O-])c2)cc1OC(=O)c1ccc(C)cc1	Cav3 T inh -5.44 (no result: IL1B NFkB inh, HUVEC tox IL1B, NFkB transloc pot)
O=C(Oc1ccc(=O)n(-c2ccccc2)n1)c1ccc(Cl)cc1	none (no result: Cav3 T inh)
CCOc1ccc(NC(=O)c2ccc(F)c(S(=O)(=O)N3CCN(c4ccccn4)CC3)c2)cc1	sEH inh 86 (no result: Cav3 T inh)
Cc1nnc2sc(-c3ccc(NC(=O)CSc4ccc(Cl)cc4)cc3)nn12	none
O=C(c1ccccc1C(=O)N1CCN(c2ccccc2)CC1)N1CCN(c2ccccc2)CC1	none
COc1ccc(NC(=O)COc2nsnc2N2CCCCC2)cc1	none
O=C(/C=C/c1ccccc1)c1ccccc1	none (no result: sEH activator, IL1B NFkB inh, HUVEC tox IL1B, NFkB transloc pot, sEH inh)
O=C(CCC1N=C2c3ccccc3N=C(SCc3ccccc3Cl)N2C1=O)NCc1ccco1 (centres undefined)	Cav3 T inh -4.2
COc1ccc(/C=N/NC(=O)c2nc(-c3ccccc3)cc(-c3ccccc3)n2)cc1	Cav3 T inh -7.2
COC(=O)C1=C(C)N(C)C(C)=C(C(=O)OC)C1c1ccc(Cl)cc1	none
CCCCSc1ncc(C(=O)OCC)c(N)n1	Cav3 T inh -4.6
Cc1ccc(C)c(N2CCN(C(=O)c3ccc(CS(=O)(=O)c4ccccc4C)o3)CC2)c1	none (no result: Cav3 T inh)
c1csc(-c2csc3nc(CN4CCOCC4)nc(NCc4ccc5c(c4)OCO5)c23)c1	Cav3 T inh -7.6, NFkB transloc pot inconclusive (no result: sEH activator, sEH inh)
N#CCC(CNc1ncc(C(F)(F)F)cc1Cl)OC(=O)c1c(F)cccc1F (centres undefined)	Cav3 T inh -3.7 (no result: sEH activator, IL1B NFkB inh, HUVEC tox IL1B, NFkB transloc pot, sEH inh)
O=C(CSc1nnc(-c2ccccn2)n1Cc1ccco1)c1ccc(Cl)cc1	Cav3 T inh -5
Cc1ccccc1N1CCN(S(=O)(=O)c2ccccc2)CC1	Cav3 T inh -4.6
CCC(C)(C)n1nnnc1C(c1ccc(C)cc1)N(Cc1ccco1)Cc1cccs1 (centres undefined)	Cav3 T inh -5.8
C=CCn1c(CSc2nc3ccccc3s2)n[nH]c1=S	none (no result: Cav3 T inh)
COc1ccc(-c2c3c([nH]c(=S)c2C#N)CCC3)cc1	none
Cc1c(NC(=O)c2noc3c2CCc2ccccc2-3)c(=O)n(-c2ccccc2)n1C	none
C=CCOc1ccc2cccc(/C=N/NC(=O)c3cc4cc([N+](=O)[O-])ccc4s3)c2c1	none
COc1ccc(S(=O)(=O)N(C)CC(=O)Nc2ccc3c(c2)OCO3)cc1	none
COc1ccc(CN(C(=S)Nc2ccccc2)C2CC(=O)N(c3ccc(F)cc3)C2=O)cc1 (centres undefined)	none
O=C(NCc1ccco1)c1sc2ccccc2c1Cl	none
Cc1cc(NC(=O)c2cc(C(C)C)on2)nn1Cc1ccc(Cl)cc1	Cav3 T inh -7.1
CCn1c2ccccc2c2nnc(SCC(=O)Nc3c(C)n(C)n(-c4ccccc4)c3=O)nc21	none
CC(C)c1ccc(-c2nn(-c3ccccc3)cc2C2C(C#N)=C(N)OC3=C2C(=O)CC(C)(C)C3)cc1 (centres undefined)	Cav3 T inh -5.3
Cc1ccc(-c2nn3c(C)nnc3s2)cc1NC(=O)c1cccnc1	none
CC(C)(C)NC(NC(=O)Cc1ccccc1)C(Cl)(Cl)Cl (centres undefined)	none
COc1ccc(CNC(=O)C(C#N)c2nc3ccccc3nc2N2CCCC2)cc1 (centres undefined)	Cav3 T inh -7.3
CCSc1nc(C)c(CC)c(C)c1C(N)=O	IL1B NFkB inh 34
CC1=C(C(N)=O)C(c2ccc(Cl)cc2Cl)n2ncnc2N1 (centres undefined)	IL1B NFkB inh 95.8
O=C(CCc1nc(-c2ccccc2F)no1)Nc1ccc(Oc2ccccc2)cc1	none
CCOC(=O)N1CCN(c2c(N3CCN(c4ccccc4OC)CC3)c(=O)c2=O)CC1	none (no result: sEH activator, IL1B NFkB inh, HUVEC tox IL1B, NFkB transloc pot, sEH inh)
Cc1cccc(C(CC(=O)N2CCCC2)c2ccccc2)c1O (centres undefined)	none
COc1ccc(NC(=O)N2CCCC2C(=O)NCc2ccc(F)cc2)cc1 (centres undefined)	none
O=C(COc1ccccc1)Nc1ccc(CSc2ccccc2)cc1	none
CCOP(=O)(c1ccc(N(C)C)cc1)C(O)c1cc(OC)c(OC)c(OC)c1 (centres undefined)	none
CCN(CC)C(=O)CSc1nc2c(sc(=S)n2-c2ccccc2)c(=O)n1Cc1ccco1	Cav3 T inh -6.6
Cc1nn(-c2ccccc2)c(Cl)c1C1C(C#N)=C(N)OC2=C1C(=O)CC(C)(C)C2 (centres undefined)	none
Cc1cc(C)cc(NS(=O)(=O)c2cnc(Cl)c(Cl)c2)c1	Cav3 T inh -5.6
C=CCn1c2ccccc2c2nnc(SCC(=O)Nc3c(C)n(C)n(-c4ccccc4)c3=O)nc21	Cav3 T inh 3.8
O=C(c1cccnc1)N1CCC(c2nc3ccccc3[nH]2)CC1	none (no result: sEH activator, sEH inh)
O=C(N/N=C/c1ccc(O)c(O)c1O)/C(=C/c1ccc([N+](=O)[O-])cc1)NC(=O)c1ccccc1	none
COc1cccc(N2CCN(C3CC(=O)N(c4ccc(C)c(Cl)c4)C3=O)CC2)c1 (centres undefined)	none (no result: sEH activator, IL1B NFkB inh, HUVEC tox IL1B, NFkB transloc pot, sEH inh)
COc1ccc(NC(=S)NC(NC(=O)c2cccc(C)c2)C(Cl)(Cl)Cl)c([N+](=O)[O-])c1 (centres undefined)	Cav3 T inh -6.7
